# Results reported in the supplement of paper PMC7411054.
# Structures can show the parent of a compound that is named as a salt.
# Assays:
# Details in all cases: treatment time: 24 h
# A549-ACTB-RAB5A [1] = experiment: phenotypically active (imaging signature differs from DMSO and reproducible) at any of 0.3-9 uM (binary (1 = active, 0 = inactive)); higher = active
# In short: (§1)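 Live-cell features were measured per well and normalised to solvent control wells after fifteen gene-edited A549, HepG2 and WPMY1 reporter lines had been treated for 24 h at 0.3, 1, 3 or 9 µM in four wells each. A condition was deviating when ≥3 of 4 wells sat beyond the 95th percentile of control Euclidean distances. It was reproducible when the median replicate Pearson correlation exceeded the 95th percentile of non-replicates. Phenotypic activity demanded both.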
# A549-CANX-COX4 [2] = experiment: as above
# In short: as §1
# A549-GM130-SQSTM1 [3] = experiment: as above
# In short: as §1
# A549-TP53BP1-CLTA [4] = experiment: as above
# In short: as §1
# A549-TUBA1B-RELA [5] = experiment: as above
# In short: as §1
# HepG2-ACTB-RAB5A = experiment: as above
# In short: as §1
# HepG2-CANX-COX4 = experiment: as above
# In short: as §1
# HepG2-GM130-SQSTM1 = experiment: as above
# In short: as §1
# HepG2-TP53BP1-CLTA = experiment: as above
# In short: as §1
# HepG2-TUBA1B-RELA = experiment: as above
# In short: as §1
# WPMY1-ACTB-RAB5A = experiment: as above
# In short: as §1
# WPMY1-CANX-COX4 = experiment: as above
# In short: as §1
# WPMY1-GM130-SQSTM1 = experiment: as above
# In short: as §1
# WPMY1-TP53BP1-CLTA = experiment: as above
# In short: as §1
# WPMY1-TUBA1B-RELA = experiment: as above
# In short: as §1
# A549-ACTB-RAB5A [6] = experiment: lowest phenotypically active concentration; higher = less potent
# In short: as §1
# A549-CANX-COX4 [7] = experiment: as above
# In short: as §1
# A549-GM130-SQSTM1 [8] = experiment: as above
# In short: as §1
# A549-TP53BP1-CLTA [9] = experiment: as above
# In short: as §1
# A549-TUBA1B-RELA [10] = experiment: as above
# In short: as §1
Compound,phenotypically active (A549-ACTB-RAB5A [1]),phenotypically active (A549-CANX-COX4 [2]),phenotypically active (A549-GM130-SQSTM1 [3]),phenotypically active (A549-TP53BP1-CLTA [4]),phenotypically active (A549-TUBA1B-RELA [5]),phenotypically active (HepG2-ACTB-RAB5A),phenotypically active (HepG2-CANX-COX4),phenotypically active (HepG2-GM130-SQSTM1),phenotypically active (HepG2-TP53BP1-CLTA),phenotypically active (HepG2-TUBA1B-RELA),phenotypically active (WPMY1-ACTB-RAB5A),phenotypically active (WPMY1-CANX-COX4),phenotypically active (WPMY1-GM130-SQSTM1),phenotypically active (WPMY1-TP53BP1-CLTA),phenotypically active (WPMY1-TUBA1B-RELA),lowest phenotypically active concentration (A549-ACTB-RAB5A [6]),lowest phenotypically active concentration (A549-CANX-COX4 [7]),lowest phenotypically active concentration (A549-GM130-SQSTM1 [8]),lowest phenotypically active concentration (A549-TP53BP1-CLTA [9]),lowest phenotypically active concentration (A549-TUBA1B-RELA [10])
O=C(Nc1c(Cl)cncc1Cl)c1ccc(OC(F)F)c(OCC2CC2)c1 [roflumilast],0 (inactive),0 (inactive),0 (inactive),0 (inactive),0 (inactive),0 (inactive),0 (inactive),0 (inactive),0 (inactive),0 (inactive),0 (inactive),0 (inactive),0 (inactive),0 (inactive),0 (inactive),–,–,–,–,–
COc1cc(O)c2c(c1C1CCCN1)OC(c1ccc(O)cc1)CC2 (stereo unspecified) [Vochysine (4 dia/énantio)],0 (inactive),0 (inactive),0 (inactive),0 (inactive),0 (inactive),0 (inactive),0 (inactive),0 (inactive),0 (inactive),0 (inactive),0 (inactive),0 (inactive),0 (inactive),0 (inactive),0 (inactive),–,–,–,–,–
CC[C@H](C)C(=O)O[C@H]1C[C@H](O)C=C2C=C[C@H](C)[C@H](CC[C@@H](O)C[C@@H](O)CC(=O)O)[C@H]21 [pravastatin],0 (inactive),0 (inactive),0 (inactive),0 (inactive),0 (inactive),0 (inactive),0 (inactive),0 (inactive),0 (inactive),0 (inactive),0 (inactive),0 (inactive),0 (inactive),0 (inactive),0 (inactive),–,–,–,–,–
C#C[C@]1(O)CC[C@H]2[C@@H]3CCC4=CC(=NO)CC[C@@H]4[C@H]3CC[C@@]21CC [norelgestromin],0 (inactive),0 (inactive),0 (inactive),0 (inactive),0 (inactive),0 (inactive),0 (inactive),0 (inactive),0 (inactive),0 (inactive),0 (inactive),0 (inactive),0 (inactive),0 (inactive),0 (inactive),–,–,–,–,–
CO/N=C/C1=CCCN(C)C1 [Milameline hydrochloride],0 (inactive),0 (inactive),0 (inactive),0 (inactive),0 (inactive),0 (inactive),0 (inactive),0 (inactive),0 (inactive),0 (inactive),0 (inactive),0 (inactive),0 (inactive),0 (inactive),0 (inactive),–,–,–,–,–
CCN1C(C)(C)CC(Oc2ccc(C(=O)Nc3ccc(NC(=O)Nc4cc(C(C)(C)C)on4)cc3)nc2)CC1(C)C,0 (inactive),0 (inactive),0 (inactive),0 (inactive),0 (inactive),0 (inactive),0 (inactive),0 (inactive),0 (inactive),0 (inactive),0 (inactive),0 (inactive),0 (inactive),0 (inactive),0 (inactive),–,–,–,–,–
COc1ccccc1OCC(O)CN1CCN(CC(=O)Nc2c(C)cccc2C)CC1 (stereo unspecified) [ranolazine],0 (inactive),0 (inactive),0 (inactive),0 (inactive),0 (inactive),0 (inactive),0 (inactive),0 (inactive),0 (inactive),0 (inactive),0 (inactive),0 (inactive),0 (inactive),0 (inactive),0 (inactive),–,–,–,–,–
CCC(=O)OCC(=O)[C@@]1(OC(=O)CC)[C@@H](C)C[C@H]2[C@@H]3CCC4=CC(=O)C=C[C@]4(C)[C@@]3(Cl)[C@@H](O)C[C@@]21C [beclomethasone-dipropionate],1 (active),1 (active),1 (active),1 (active),1 (active),0 (inactive),0 (inactive),0 (inactive),0 (inactive),0 (inactive),0 (inactive),0 (inactive),0 (inactive),0 (inactive),0 (inactive),≤ 0.3 µM,≤ 0.3 µM,≤ 0.3 µM,≤ 0.3 µM,≤ 0.3 µM
CON(C)C(=O)N1N=C(c2cc(F)ccc2F)S[C@@]1(CCCN)c1ccccc1 [ARRY 520 trifluoroacetate],1 (active),1 (active),1 (active),1 (active),1 (active),1 (active),1 (active),1 (active),1 (active),1 (active),1 (active),1 (active),1 (active),1 (active),1 (active),≤ 0.3 µM,≤ 0.3 µM,≤ 0.3 µM,≤ 0.3 µM,≤ 0.3 µM
C[C@@H]1O[C@@H](OC[C@H]2O[C@@H](Oc3c(-c4ccc(O)c(O)c4)oc4cc(O)cc(O)c4c3=O)[C@H](O)[C@@H](O)[C@@H]2O)[C@H](O)[C@H](O)[C@H]1O [Quercétine-3-rutinoside],1 (active),0 (inactive),0 (inactive),0 (inactive),0 (inactive),0 (inactive),0 (inactive),0 (inactive),0 (inactive),0 (inactive),0 (inactive),0 (inactive),0 (inactive),0 (inactive),0 (inactive),9 µM,–,–,–,–
COc1ccc(C2=N[C@H](c3ccc(Cl)cc3)[C@H](c3ccc(Cl)cc3)N2C(=O)N2CCNC(=O)C2)c(OC(C)C)c1 [Nutlin-3],0 (inactive),0 (inactive),0 (inactive),0 (inactive),0 (inactive),0 (inactive),0 (inactive),0 (inactive),0 (inactive),0 (inactive),0 (inactive),0 (inactive),0 (inactive),0 (inactive),0 (inactive),–,–,–,–,–
CC(C)(C)NCC(O)c1ccc(O)c(CO)c1 (stereo unspecified) [albuterol],0 (inactive),0 (inactive),0 (inactive),0 (inactive),0 (inactive),0 (inactive),0 (inactive),0 (inactive),0 (inactive),0 (inactive),0 (inactive),0 (inactive),0 (inactive),0 (inactive),0 (inactive),–,–,–,–,–
COc1cc(C[C@H]2C(=O)OC[C@@H]2Cc2ccc(OC)c(OC)c2)ccc1O [Arctigenin],1 (active),1 (active),1 (active),1 (active),1 (active),1 (active),1 (active),1 (active),1 (active),1 (active),0 (inactive),0 (inactive),0 (inactive),0 (inactive),0 (inactive),3 µM,3 µM,3 µM,3 µM,9 µM
O=C(Nc1cccnc1)c1cc(-c2ccnc(F)c2)ccc1OCc1ccccc1,0 (inactive),0 (inactive),0 (inactive),0 (inactive),0 (inactive),0 (inactive),0 (inactive),0 (inactive),0 (inactive),0 (inactive),0 (inactive),0 (inactive),0 (inactive),0 (inactive),0 (inactive),–,–,–,–,–
CC(=O)[C@@]1(O)CC[C@H]2[C@@H]3C[C@H](C)C4=CC(=O)C=C[C@]4(C)[C@@]3(F)[C@@H](O)C[C@@]21C [fluorometholone],1 (active),1 (active),1 (active),1 (active),1 (active),0 (inactive),0 (inactive),0 (inactive),0 (inactive),0 (inactive),0 (inactive),0 (inactive),0 (inactive),0 (inactive),0 (inactive),≤ 0.3 µM,≤ 0.3 µM,≤ 0.3 µM,≤ 0.3 µM,≤ 0.3 µM
CC1(C)O[C@@H]2C[C@H]3[C@@H]4C[C@H](F)C5=CC(=O)CC[C@]5(C)[C@H]4[C@@H](O)C[C@]3(C)[C@]2(C(=O)CO)O1 [flurandrenolide],1 (active),1 (active),1 (active),1 (active),1 (active),0 (inactive),0 (inactive),0 (inactive),0 (inactive),0 (inactive),0 (inactive),0 (inactive),0 (inactive),0 (inactive),0 (inactive),≤ 0.3 µM,≤ 0.3 µM,≤ 0.3 µM,≤ 0.3 µM,≤ 0.3 µM
O=C1NC(=O)[C@@H](c2cn3c4c(cccc24)CCC3)[C@@H]1c1c[nH]c2ccccc12 [tivantinib],1 (active),1 (active),1 (active),1 (active),1 (active),1 (active),1 (active),1 (active),1 (active),1 (active),1 (active),1 (active),1 (active),1 (active),1 (active),1 µM,1 µM,1 µM,1 µM,3 µM
CC(=O)OCC(=O)[C@@]12OC3(CCCC3)O[C@@H]1C[C@H]1[C@@H]3CCC4=CC(=O)C=C[C@]4(C)[C@@]3(F)[C@@H](O)C[C@@]12C [amcinonide],1 (active),1 (active),1 (active),1 (active),1 (active),0 (inactive),0 (inactive),0 (inactive),0 (inactive),0 (inactive),0 (inactive),0 (inactive),0 (inactive),0 (inactive),0 (inactive),≤ 0.3 µM,≤ 0.3 µM,≤ 0.3 µM,≤ 0.3 µM,≤ 0.3 µM
C[C@](N)(Cc1ccc(O)c(O)c1)C(=O)O [methyldopa],0 (inactive),0 (inactive),0 (inactive),0 (inactive),0 (inactive),0 (inactive),0 (inactive),0 (inactive),0 (inactive),0 (inactive),0 (inactive),0 (inactive),0 (inactive),0 (inactive),0 (inactive),–,–,–,–,–
Cn1cnc([N+](=O)[O-])c1Sc1ncnc2nc[nH]c12 [azathioprine],0 (inactive),0 (inactive),0 (inactive),0 (inactive),0 (inactive),0 (inactive),0 (inactive),0 (inactive),0 (inactive),0 (inactive),0 (inactive),0 (inactive),0 (inactive),0 (inactive),0 (inactive),–,–,–,–,–
COc1cc(N2CCC(O)CC2)ccc1Nc1cc(Nc2ccccc2S(=O)(=O)C(C)C)c2cc[nH]c2n1 [Mps1-IN-1 dihydrochloride],1 (active),1 (active),1 (active),1 (active),1 (active),1 (active),1 (active),1 (active),1 (active),1 (active),1 (active),1 (active),1 (active),1 (active),0 (inactive),9 µM,9 µM,9 µM,9 µM,9 µM
